One assay deals with TCL1B. The experiment in a line: pooled miR-30 sensor sort-seq; sequence = guide strand. The settings on record: shRNA.
For the sequence TCCTCATCTTCGTAGATGCCAG, the sensor-assay potency score (higher = more potent) is -1.52.

Sequence TGCTCCATAGAGTCAATCTGGC had a sensor-assay potency score (higher = more potent) of -0.928.

In turn, TTTCCCAGAAACTGGAATCCGC registered a sensor-assay potency score (higher = more potent) of -0.902.

As for TTCATATCTGCTGCCCTGGGAG, the sensor-assay potency score (higher = more potent) was -0.879.

As for TTGAACCGCACGACCACAGTCA, the sensor-assay potency score (higher = more potent) is -0.246.

The sequence TCTGCTATTTCCCAGAAACTGG registered a sensor-assay potency score (higher = more potent) of -1.48.

With AACTGGAATCCGCTGCTCGGTA, the sensor-assay potency score (higher = more potent) is -1.06.

Sequence TACATGAAGATCCTCACTGAGG displayed a sensor-assay potency score (higher = more potent) of -0.791.

The sequence ATGCTGGGTTCATATCTGCTGC returned a sensor-assay potency score (higher = more potent) of -1.39.

Take TCTGGATCCACAGACGGCCAGG: the sensor-assay potency score (higher = more potent) was -1.15.

With TGTTAGGACCAGCTGCTCCATA, the sensor-assay potency score (higher = more potent) is -1.25.

Take TTAATTAACCAGTACTGTGAGG: the sensor-assay potency score (higher = more potent) was -0.714.

For the next assay, the target named is TCTN3. The description is as above. The settings on record: shRNA.
As to TTTTAACAGAGCAACTTCCATT, the sensor-assay potency score (higher = more potent) was -0.964.

On to TAACTTGCTGAGAATCCTGTAT, for which the sensor-assay potency score (higher = more potent) is -0.198.

As to TTGGTCTCTATCTCATAGGTGA, the sensor-assay potency score (higher = more potent) is -0.211.

TTGAAGTGAATGATTCGCCTCC yielded a sensor-assay potency score (higher = more potent) of 0.789.

With TTGTCTACACAAACCCAGCTTG, the sensor-assay potency score (higher = more potent) is -0.828.

In turn, TGTAACTTGCTGAGAATCCTGT had a sensor-assay potency score (higher = more potent) of 0.381.

For TTTTACTCTCTAGGAAACCTGC, the sensor-assay potency score (higher = more potent) was -1.11.

TTTATAGCTGAAATGCTGCAGT: the sensor-assay potency score (higher = more potent) was found to be 0.223.

On to TATATCATCAGTCAGAGCCAAG, for which the sensor-assay potency score (higher = more potent) is -1.46.

Turning to TATAGGAATCGAACTCCTGATA, the sensor-assay potency score (higher = more potent) is -0.82.

Source of the values: the OligoGym collection.
Further: reference of the scale not given here.
